The record followed here is ChEMBL document CHEMBL4513216, “Probing the Open Global Health Chemical Diversity Library for Multistage-Active Starting Points for Next-Generation Antimalarials” (ACS Infect Dis, 2020).

Among all 69,000 compounds or so, about 8,600 (12%) showed an effect of 50% or more. The list comes from a sample in which strong results are over-represented; it also holds similar structures and randomly drawn compounds.

The experiment concerns Plasmodium berghei. As to the kind of experiment: Screen against P. berghei liver stage (PbLuc), transformed with Luciferase, at 10uM. In kind it is functional, HepG2. The conditions noted are these: tested at 10 uM.
For `CCc1nc(CC(=O)N2CCCC2Cn2cccn2)cs1` (stereo not given), the INHIBITION is given as 2.61%. The same measure for `Cc1ccc2cc(CNCCN3CCCC3)c(=O)[nH]c2c1`: 39.7%; for `Cc1noc(C)c1CNCc1c(C(C)C)nn(C)c1N1CCOCC1`: 34.5%; for `COCC(=O)N1CCO[C@H]2[C@H](OCc3cccnc3)CC[C@@H]21`: -15.7%. The same measure for `Cc1cc(N2CCc3cnc(C)nc3C2)n2nc(C(F)(F)F)nc2n1`: 10.6%; for `Fc1cnc(N2CCCC3(CN(Cc4ccncc4)CCO3)C2)nc1` (stereo not given): 1.71%.

On to `O=C(CN1CCCS1(=O)=O)Nc1cccc(COC2CCCCC2)c1`, for which the INHIBITION is 55.5%. For `CC1CCN(CC(=O)N(C)CCc2noc(C3CC3)n2)C1=O` (stereo not given), the INHIBITION is reported as -22.1%. As to `COc1ccc(CCC(=O)N(C)Cc2c(C)nn(C)c2C)cc1`, the INHIBITION came out at 40.9%. The same measure for `Cc1ccc(Oc2ncccc2CNC(=O)NC2CCCCC2)cn1`: 19.4%; for `CCOc1cc(CNC(=O)NC2CC=CC2)ccc1OC(F)F`: 23.9%.

Take `Cn1nnc2c1CCN(CC1CC1)C2COCc1ccccc1` (stereo not given): the INHIBITION was 39.8%. Next, `O=c1c(-c2ccnc(N3CCC[C@H]3CO)n2)cnc2sccn12`: -4.82%; `CNc1nccc(C2CCCCN2Cc2cnn3cccnc23)n1` (stereo not given): -7.66%; `Cc1ccc2c(C(=O)N(C)C)cc(-c3cnn(CCO)c3)nc2c1C`: 31.15%. The same measure for `CCCOc1c(CNC2CCSC2)cccc1OC` (stereo not given): 4.87%; for `O=C(NCCc1c[nH]cn1)c1ccc2c(c1)C(=O)N(C1CCCC1)C2=O`: 36.6%. As for `Cc1cc(C)c2c(NCCC3(O)CCCC3)ncnc2n1`, the INHIBITION is listed as 42.3%. For `O=C1[C@H]2CN(Cc3ccc(F)cc3)C[C@H]2CN1c1ccsc1`, the INHIBITION was determined as 22.9%. Next, `Cc1nn(CC(C)C)c(N(C)C)c1CNCCS(C)(=O)=O`: 26.4%; `O=C(c1cncs1)N1CCOC(c2cc(CCO)[nH]n2)C1` (stereo not given): -4.5%; `Cc1nnc(CN2CCN(Cc3nccn3C)CC2)n1C`: 59.3%. Next, `CCCN(C1CCc2ccccc2C1)S(C)(=O)=O` (stereo not given): 2.97%.

As to `O=C(NCc1cccnc1)N1CCn2c(Cn3cccn3)cnc2C1`, the INHIBITION is 57.9%. The same measure for `CC(=O)N(C)C1CCCc2nc(C)sc21` (stereo not given): 3.03%; for `O=S(=O)(NCC1CCN(c2cnccn2)CC1)C1CC1`: 27.5%.

For `CCN(CC)C(=O)[C@@H]1C[C@H](N)CN1c1nnc(-c2ccccc2)s1`, the INHIBITION is 56.3%. Take `CCOc1cc([C@H]2N[C@@H](c3nc(C)cs3)Cc3ccsc32)ccc1OC`: the INHIBITION is 75%. The same measure for `CN(Cc1ccc(Cl)s1)C(=O)CN(C)C1CCCc2ccccc21` (stereo not given): 85.9%.

With `CSc1ccccc1CN1C[C@@H]2CC[C@H]1CN(Cc1[nH]cnc1C)C2`, the INHIBITION was 60.3%. The same measure for `c1cncc(NCCNC2CCSC2)c1` (stereo not given): 29.7%; for `CN1CCN(C2CCOCC2)CC12CCC(=O)N(CC1CC1)CC2` (stereo not given): 5.46%.

On to `Cc1c(CN2CCCC2c2cncc(CN3CCCC3)n2)cnn1C` (stereo not given), for which the INHIBITION is 12.9%. The same measure for `N#Cc1c2n(c3c(N)ncnc13)CCCCC2`: 44.4%; for `Cc1ccc(C)c(CN(C)Cc2nnc3ccccn23)c1`: 9.45%. The same measure for `c1cnc(N2CCOCC3(CCCN(CC4CC4)C3)C2)cn1` (stereo not given): 26.8%. Next, `CNS(=O)(=O)c1cccc(C(C)NCc2ccc(F)cc2F)c1` (stereo not given): 65.4%. For `CC(=O)N1CC(C(=O)N2CCCC(Cn3ccnc3C)C2)C1` (stereo not given), the INHIBITION is reported as -3.7%. Consider `O=C(NCc1cc(N2CCOCC2)ncn1)c1cccc(CO)n1`, for which the INHIBITION stood at 71.1%. Next, `CN(C(=O)c1ccc(S(=O)(=O)NC(C)(C)C)cc1)C1(C#N)CCC1`: 50.4%; `O=S1(=O)CCN2C(=N1)Oc1ccc(Cl)cc12`: 30.5%.

As for `c1cc(-c2nnn3c2COC(CNCC2CCOCC2)C3)ccn1` (stereo not given), the INHIBITION was 28.2%. The same measure for `Cc1ncsc1CCN(C)C(=O)CN1CCCCC1=O`: 39.4%. Next, `O=C(COCC1CC1)N1CCCC(n2cccn2)C1` (stereo not given): 8.48%. The same measure for `CN(CCCc1cnn(C)c1)C(=O)C1CCCN(C2CCCC2)C1` (stereo not given): 37.6%. As for `CCCS(=O)(=O)N1CCc2c(COCC)cncc2C1`, the INHIBITION is 33%. Consider `COCCNC(=O)[C@@H]1CN(c2ncccn2)C[C@H]2OCC[C@H]21`, for which the INHIBITION was 43.9%. The same measure for `O=C(C1CC1)N1C[C@H]2CNC[C@@]2(C(=O)NCCCc2ccccc2)C1`: 32.5%; for `Clc1ccccc1-c1nnc(CN2CCCC2Cn2cncn2)o1` (stereo not given): 27.4%; for `Cc1cc(N(Cc2cccs2)C2CC2)n2nc(C(F)(F)F)nc2n1`: 26.6%. Next, `COc1cc(-c2cccc3c2OC(CN)C3)ccc1O` (stereo not given): 50.8%. Next, `Cc1ccc2nc(C)cc(NCCNS(=O)(=O)c3cn(C)nc3C)c2c1`: 55.5%; `CCCc1ccc(S(=O)(=O)NC(=O)CCc2cscn2)cc1`: 16.2%. Consider `O=C(Nc1ccc(-n2ccc(C(=O)O)n2)cc1)c1ccccc1`, for which the INHIBITION was 39.5%. Next, `COCC1CN(Cc2ccsc2)Cc2cnn(C)c21` (stereo not given): -0.371%.
